From the supplement of paper PMC8728848
The sample as a whole holds a higher share of the strongest signals than the screen did.

B1: Pwp6 (Candida glabrata) (protein)
chain: MGSSHHHHHHSSGLVPRGSHMASANLPKLTNICQIPDNVKKTSGFKGEIRRIGLFPPGGDYTYLLKFPSTGSTASDTISLTTKPQLSTSGWFPSLFGHTYFIKADLLVYMVAYFVPTETGEYTFKLVNSDDAAVMYVGNPSAFPCGSIDTWPEPRKEDINVCDKISASTKLYMEKGLAYPVRLVWYNGGGDGQFNAQFIDPSGTTHTDWNGYVWQYDACTDCDYK
B2: Flo1 (Saccharomyces cerevisiae), P32768 (protein)
chain: SGATEACLPAGQRKSGMNINFYQYSLKDSSTYSNAAYMAYGYASKTKLGSVGGQTDISIDYNIPCVSSSGTFPCPQEDSYGNWGCKGMGACSNSQGIAYWSTDLFGFYTTPTNVTLEMTGYFLPPQTGSYTFKFATVDDSAILSVGGATAFNCCAQQQPPITSTNFTIDGIKPWGGSLPPNIEGTVYMYAGYYYPMKVVYSNAVSWGTLPISVTLPDGTTVSDDFEGYVYSFDDDLSQSNCTVPDPSNY

Columns and labels:
Assay in all cases: glycan array binding signal (z-score within array); higher = stronger binding
Conditions in all cases: glycan notation: IUPAC condensed, linker removed
[1] = molecular target: Man(a1-2)Man(a1-3)[Man(a1-2)Man(a1-6)]Man(a1-6)[Man(a1-2)Man(a1-2)Man(a1-3)]Man
Outline: (§1)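 The Consortium for Functional Glycomics database supplied 3228 glycan arrays, of which those lacking an available protein sequence were dropped. The binding signal, a within-array Z-score, was averaged across arrays of the same protein sequence and across linkers. Negative scores can be read as non-binding.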

[2] = molecular target: Neu5Ac(a2-3)Gal(b1-3)[Fuc(a1-4)]GlcNAc
Outline: as §1

[3] = molecular target: Neu5Ac(a2-3)Gal(b1-4)GlcNAc(b1-2)Man(a1-3)[Neu5Ac(a2-3)Gal(b1-4)GlcNAc(b1-2)Man(a1-6)]Man(b1-4)GlcNAc(b1-4)GlcNAc
Outline: as §1

[4] = molecular target: Neu5Ac(a2-3)Gal(b1-4)GlcNAc(b1-2)[Neu5Ac(a2-3)Gal(b1-4)GlcNAc(b1-6)]Man(a1-6)[Neu5Ac(a2-3)Gal(b1-4)GlcNAc(b1-2)Man(a1-3)][GlcNAc(b1-4)]Man(b1-4)GlcNAc(b1-4)GlcNAc
Outline: as §1

[5] = molecular target: Neu5Ac(a2-3)Gal(b1-4)[Fuc(a1-3)]GlcNAc(b1-3)Gal(b1-4)[Fuc(a1-3)]GlcNAc(b1-3)Gal(b1-4)[Fuc(a1-3)]GlcNAc
Outline: as §1

[6] = molecular target: Neu5Ac(a2-3)Gal(b1-4)[Fuc(a1-3)]GlcNAc(b1-6)[Gal(b1-3)]GalNAc
Outline: as §1

[7] = molecular target: Neu5Ac(a2-6)Gal(b1-4)GlcNAc(b1-2)[Neu5Ac(a2-6)Gal(b1-4)GlcNAc(b1-4)]Man(a1-3)[GlcNAc(b1-4)][Neu5Ac(a2-6)Gal(b1-4)GlcNAc(b1-4)Man(a1-6)]Man(b1-4)GlcNAc(b1-4)GlcNAc
Outline: as §1

[8] = molecular target: Neu5Ac(a2-6)Gal(b1-4)GlcNAc(b1-3)Gal(b1-4)GlcNAc(b1-3)Gal(b1-4)GlcNAc(b1-2)Man(a1-3)[Neu5Ac(a2-6)Gal(b1-4)GlcNAc(b1-3)Gal(b1-4)GlcNAc(b1-3)Gal(b1-4)GlcNAc(b1-2)Man(a1-6)]GalNAc
Outline: as §1

[9] = molecular target: Neu5Ac(a2-6)GalNAc(b1-4)GlcNAc6S
Outline: as §1

[10] = molecular target: Neu5Gc(a2-3)Gal(b1-4)[Fuc(a1-3)]GlcNAc
Outline: as §1

[11] = molecular target: Fuc(a1-2)Gal(b1-3)GalNAc(b1-4)[Neu5Ac(a2-3)]Gal(b1-4)Glc
Outline: as §1

[12] = molecular target: Fuc(a1-2)Gal(b1-3)GlcNAc(b1-2)Man(a1-3)[Fuc(a1-2)Gal(b1-3)GlcNAc(b1-2)Man(a1-6)]Man(b1-4)GlcNAc(b1-4)[Fuc(a1-6)]GlcNAc
Outline: as §1

[13] = molecular target: Fuc(a1-2)Gal(b1-3)[Fuc(a1-4)]GlcNAc(b1-2)Man(a1-3)[Fuc(a1-2)Gal(b1-3)[Fuc(a1-4)]GlcNAc(b1-2)Man(a1-3)]Man(b1-4)GlcNAc(b1-4)GlcNAc
Outline: as §1

[14] = molecular target: Fuc(a1-2)Gal(b1-3)[Fuc(a1-4)]GlcNAc(b1-2)Man(a1-3)[Fuc(a1-2)Gal(b1-3)[Fuc(a1-4)]GlcNAc(b1-2)Man(a1-6)]Man(b1-4)GlcNAc(b1-4)GlcNAc
Outline: as §1

[15] = molecular target: Fuc(a1-2)Gal(b1-4)Fuc(a1-3)]GlcNAc(b1-2)Man(a1-3)[Fuc(a1-2)Gal(b1-4)[Fuc(a1-3)]GlcNAc(b1-2)Man(a1-6)]Man(b1-4)GlcNAc(b1-4)GlcNAc
Outline: as §1

[16] = molecular target: Fuc(a1-2)Gal(b1-4)[Fuc(a1-3)]GlcNAc(b1-2)Man(a1-3)[Fuc(a1-2)Gal(b1-4)[Fuc(a1-3)]GlcNAc(b1-2)Man(a1-6)]Man(b1-4)GlcNAc(b1-4)GlcNAc
Outline: as §1

[17] = molecular target: Fuc(a1-2)[Gal(a1-3)]Gal(b1-3)GlcNAc(b1-3)GalNAc
Outline: as §1

[18] = molecular target: Fuc(a1-2)[Gal(a1-3)]Gal(b1-4)GlcNAc(b1-2)Man(a1-3)[Fuc(a1-2)[Gal(a1-3)]Gal(b1-4)GlcNAc(b1-2)Man(a1-6)]Man(b1-4)GlcNAc(b1-4)[Fuc(a1-6)]GlcNAc
Outline: as §1

[19] = molecular target: Fuc(a1-2)[Gal(a1-3)]Gal(b1-4)GlcNAc(b1-3)[Fuc(a1-2)[Gal(a1-3)]Gal(b1-4)GlcNAc(b1-6)]GalNAc
Outline: as §1

[20] = molecular target: Fuc(a1-2)[Gal(a1-3)]Gal(b1-4)[Fuc(a1-3)]Glc
Outline: as §1

[21] = molecular target: Fuc(a1-2)[GalNAc(a1-3)]Gal
Outline: as §1

[22] = molecular target: Fuc(a1-2)[GalNAc(a1-3)]Gal(b1-3)GalNAc(a1-3)[Fuc(a1-2)]Gal(b1-4)GlcNAc
Outline: as §1

[23] = molecular target: Fuc(a1-2)[GalNAc(a1-3)]Gal(b1-4)Glc
Outline: as §1

[24] = molecular target: Fuc(a1-3)[Gal3S(b1-4)]Glc
Outline: as §1

[25] = molecular target: Gal(b1-3)GalNAc(a1-3)[Fuc(a1-2)]Gal(b1-4)GlcNAc
Outline: as §1

[26] = molecular target: Gal(b1-3)GlcNAc(b1-2)Man(a1-3)[GlcNAc(b1-4)][Gal(b1-3)GlcNAc(b1-2)Man(a1-6)]Man(b1-4)GlcNAc(b1-4)GlcNAc
Outline: as §1

[27] = molecular target: Gal(b1-3)GlcNAc(b1-3)Gal(b1-4)GlcNAc(b1-3)Gal(b1-4)GlcNAc(b1-2)[Gal(b1-3)GlcNAc(b1-3)Gal(b1-4)GlcNAc(b1-3)Gal(b1-4)GlcNAc(b1-6)]Man(a1-6)[Gal(b1-3)GlcNAc(b1-3)Gal(b1-4)GlcNAc(b1-3)Gal(b1-4)GlcNAc(b1-2)Man(a1-3)]Man(b1-4)GlcNAc(b1-4)[Fuc(a1-6)]GlcNAc
Outline: as §1

[28] = molecular target: Gal(b1-3)GlcNAc(b1-3)Gal(b1-4)[Fuc(a1-3)]GlcNAc
Outline: as §1

[29] = molecular target: Gal(b1-3)[Fuc(a1-4)]GlcNAc(b1-2)Man
Outline: as §1

[30] = molecular target: Gal(b1-4)GalNAc(b1-3)[Fuc(a1-2)]Gal(b1-4)GlcNAc
Outline: as §1

[31] = molecular target: Gal(b1-4)GlcNAc(b1-2)Man(a1-3)[Gal(b1-4)GlcNAc(b1-2)Man(a1-6)]Man(b1-4)GlcNAc(b1-4)GlcNAc
Outline: as §1

[32] = molecular target: Gal(b1-4)GlcNAc(b1-2)Man(a1-6)[Man(a1-3)]Man(b1-4)GlcNAc(b1-4)GlcNAc
Outline: as §1

[33] = molecular target: Gal(b1-4)GlcNAc(b1-2)[Gal(b1-4)GlcNAc(b1-4)]Man(a1-3)[Gal(b1-4)GlcNAc(b1-2)Man(a1-6)]Man(b1-4)GlcNAc(b1-4)GlcNAc
Outline: as §1

[34] = molecular target: Gal(b1-4)GlcNAc(b1-2)[Gal(b1-4)GlcNAc(b1-4)]Man(a1-3)[Gal(b1-4)GlcNAc(b1-2)[Gal(b1-4)GlcNAc(b1-6)]Man(a1-6)]Man(b1-4)GlcNAc(b1-4)GlcNAc
Outline: as §1

[35] = molecular target: Gal(b1-4)GlcNAc(b1-2)[Gal(b1-4)GlcNAc(b1-4)]Man(a1-3)[GlcNAc(b1-4)][Gal(b1-4)GlcNAc(b1-2)Man(a1-6)]Man(b1-4)GlcNAc(b1-4)GlcNAc
Outline: as §1

[36] = molecular target: Gal(b1-4)GlcNAc(b1-3)Gal(b1-3)GalNAc
Outline: as §1

[37] = molecular target: Gal(b1-4)GlcNAc(b1-3)Gal(b1-4)GlcNAc(b1-2)Man(a1-3)[Gal(b1-4)GlcNAc(b1-3)Gal(b1-4)GlcNAc(b1-2)Man(a1-6)]Man(b1-4)GlcNAc(b1-4)[Fuc(a1-6)]GlcNAc
Outline: as §1

[38] = molecular target: Gal(b1-4)GlcNAc(b1-3)Gal(b1-4)GlcNAc(b1-3)Gal(b1-4)GlcNAc(b1-3)Gal(b1-4)GlcNAc(b1-2)[Gal(b1-4)GlcNAc(b1-3)Gal(b1-4)GlcNAc(b1-3)Gal(b1-4)GlcNAc(b1-3)Gal(b1-4)GlcNAc(b1-6)]Man(a1-6)[Gal(b1-4)GlcNAc(b1-3)Gal(b1-4)GlcNAc(b1-3)Gal(b1-4)GlcNAc(b1-3)Gal(b1-4)GlcNAc(b1-2)Man(a1-3)]Man(b1-4)GlcNAc(b1-4)[Fuc(a1-6)]GlcNAc
Outline: as §1

[39] = molecular target: Gal(b1-4)GlcNAc(b1-6)Gal(b1-4)GlcNAc
Outline: as §1

Gal3S(b1-3)GalNAc = molecular target: Gal3S(b1-3)GalNAc
Outline: as §1

| Binder | glycan array binding signal (z-score) [1] | glycan array binding signal (z-score) [2] | glycan array binding signal (z-score) [3] | glycan array binding signal (z-score) [4] | glycan array binding signal (z-score) [5] | glycan array binding signal (z-score) [6] | glycan array binding signal (z-score) [7] | glycan array binding signal (z-score) [8] | glycan array binding signal (z-score) [9] | glycan array binding signal (z-score) [10] | glycan array binding signal (z-score) [11] | glycan array binding signal (z-score) [12] | glycan array binding signal (z-score) [13] | glycan array binding signal (z-score) [14] | glycan array binding signal (z-score) [15] | glycan array binding signal (z-score) [16] | glycan array binding signal (z-score) [17] | glycan array binding signal (z-score) [18] | glycan array binding signal (z-score) [19] | glycan array binding signal (z-score) [20] | glycan array binding signal (z-score) [21] | glycan array binding signal (z-score) [22] | glycan array binding signal (z-score) [23] | glycan array binding signal (z-score) [24] | glycan array binding signal (z-score) [25] | glycan array binding signal (z-score) [26] | glycan array binding signal (z-score) [27] | glycan array binding signal (z-score) [28] | glycan array binding signal (z-score) [29] | glycan array binding signal (z-score) [30] | glycan array binding signal (z-score) [31] | glycan array binding signal (z-score) [32] | glycan array binding signal (z-score) [33] | glycan array binding signal (z-score) [34] | glycan array binding signal (z-score) [35] | glycan array binding signal (z-score) [36] | glycan array binding signal (z-score) [37] | glycan array binding signal (z-score) [38] | glycan array binding signal (z-score) [39] | glycan array binding signal (z-score) (Gal3S(b1-3)GalNAc) |
| --- | --- | --- | --- | --- | --- | --- | --- | --- | --- | --- | --- | --- | --- | --- | --- | --- | --- | --- | --- | --- | --- | --- | --- | --- | --- | --- | --- | --- | --- | --- | --- | --- | --- | --- | --- | --- | --- | --- | --- | --- |
| B1 | -0.603 | -0.364 | 4.2 | 1.89 | -0.179 | -0.222 | -0.266 | 8.45 | 0.14 | -0.654 |  |  |  |  |  |  |  |  |  |  |  |  |  |  |  |  |  |  |  |  |  |  |  |  |  |  |  |  |  |  |
| B2 |  |  |  |  |  |  |  |  |  |  | -0.19 | 1.41 | -0.362 | 2.44 | 3.01 | 2.48 | 2.18 | 3.01 | 0.353 | -0.047 | -0.514 | 0.065 | 0.017 | 0.119 | -0.653 | 1.05 | 2.69 | -0.364 | 2.33 | 0.699 | -0.067 | 0.098 | -0.087 | 0.251 | 0.797 | -0.714 | 8.23 | 1.44 | -0.551 | -0.392 |
